# Laboratory results reported in the supplement of paper PMC10849652.
# About 7,900 targets were measured; listed, in parts, are those with a hit and a random draw of the rest. About 0.6% of all pairs of compound and target were hits. Unmarked numbers belong to inactive results.
# How the values were obtained:
# Assay in all cases: log2 fold change, soluble protein after heating vs DMSO (PISA); higher = thermal stabilisation; K562 cells, 10 uM, 30 min; active = over 0.2 and 3.5 SD of the protein, either way, in both replicates (recomputed)
# [1] = compound: CC[C@@H]1C(=O)N(C)c2cnc(Nc3ccc(C(=O)NC4CCN(C)CC4)cc3OC)nc2N1C1CCCC1
# Summary of the method: (§1)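 K562 cells (2×10^6 cells/mL) were treated with 10 μM compound for 30 min, and aliquots were heated for 3 min over 48°C-58°C. Pooled aliquots were extracted in PBS with 0.5% NP-40 at 4°C, and the supernatant after 21,000xg for 90 min was measured by TMTpro 16plex LC-MS/MS with channel sums equalised. Reported thermal stability, relative to control samples and from duplicates, is a log2 fold change.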
# [2] = compound: CC[C@@H]1C(=O)N(C)c2cnc(Nc3ccc(C(=O)N[C@H]4CC[C@H](N5CCN(CC6CC6)CC5)CC4)cc3OC)nc2N1C(C)C [volasertib]
# Summary of the method: as §1
# [3] = compound: CC[C@H](C)N1C=C(C2=C(C=C(C=C21)C3=CN=C(C=C3)N4CCNCC4)C(=O)NCC5=C(C=C(NC5=O)C)C)C
# Summary of the method: as §1
# [4] = compound: CC[C@H](C)[C@@H](C(=O)N[C@@H]([C@@H](C)O)C(=O)N[C@@H](CC(C)C)C(=O)[C@]1(CO1)C)NC(=O)[C@H]([C@@H](C)CC)N(C)C(=O)C [epoxomicin]
# Summary of the method: as §1
# [5] = compound: CCn1c(C(=O)N(C2CC2)C2CC2)cc2c3c(ncn3C)c(Nc3cc(C)n(C)n3)nc21
# Summary of the method: as §1
# [6] = compound: CCn1cc(-c2ccnc3[nH]c(-c4cccc(CN(C)C)c4)cc23)c(-c2ccc(NC(=O)N(C)C)cc2)n1
# Summary of the method: as §1
# [7] = compound: CN(C)CC(=O)Nc1ccc2[nH]c(=O)c3ccccc3c2c1
# Summary of the method: as §1
# [8] = compound: CN(CCOC1=CC=C(C=C1)C[C@H]2C(=O)NC(=O)S2)C3=CC=CC=N3 (racemic) [rosiglitazone]
# Summary of the method: as §1
# [9] = compound: CN1C2=C(C3=C1C(=O)N(N=C3)CC4=CC(=CC=C4)N)SC(=C2)S(=O)C
# Summary of the method: as §1
# [10] = compound: CN1CCC(CNc2ccc3ncc(-c4cccc(OC(F)(F)F)c4)n3n2)CC1
# Summary of the method: as §1
# [11] = compound: CN1CCN(CCOc2cc(OC3CCOCC3)c3c(Nc4c(Cl)ccc5c4OCO5)ncnc3c2)CC1 [saracatinib]
# Summary of the method: as §1
# [12] = compound: CN1CCN(c2nc(C3=C(c4c[nH]c5ccccc45)C(=O)NC3=O)c3ccccc3n2)CC1 [sotrastaurin]
# Summary of the method: as §1
# [13] = compound: CN1CC[C@H](c2c(O)cc(O)c3c(=O)cc(-c4ccccc4Cl)oc23)[C@H](O)C1 [alvocidib]
# Summary of the method: as §1
# [14] = compound: CN1CCc2c(c3ccccc3n2Cc2ccc(C(=O)NO)cc2)C1 [Tubastatin A]
# Summary of the method: as §1
# [15] = compound: CNC(=O)C1=CC=CC=C1NC2=NC(=NC=C2Cl)NC3=C(C=C(C=C3)N4CCOCC4)OC
# Summary of the method: as §1
# [16] = compound: CNC(=O)c1ccc(Nc2ncc(C(F)(F)F)c(NCc3nccnc3N(C)S(C)(=O)=O)n2)cc1 [defactinib]
# Summary of the method: as §1
# [17] = compound: CNCc1ccc(-c2[nH]c3cc(F)cc4c3c2CCNC4=O)cc1 [rucaparib]
# Summary of the method: as §1
# [18] = compound: CNc1nc(-c2ccc3c(N)n[nH]c3c2)cc(N2C[C@@H](C(=O)NC3CCCCC3)CC[C@H]2C)n1
# Summary of the method: as §1
# [19] = compound: COC(=O)N[C@@H](C)CNc1nccc(-c2cn(C(C)C)nc2-c2cc(Cl)cc(NS(C)(=O)=O)c2F)n1 [encorafenib]
# Summary of the method: as §1
# [20] = compound: COC(=O)[C@H](CCSC)NC(=O)C1=C(C=C(C=C1)NC[C@H](CS)N)C2=CC=CC=C2
# Summary of the method: as §1
# Chain of UniProt Q15057 (Q15057 whole entry, looked up): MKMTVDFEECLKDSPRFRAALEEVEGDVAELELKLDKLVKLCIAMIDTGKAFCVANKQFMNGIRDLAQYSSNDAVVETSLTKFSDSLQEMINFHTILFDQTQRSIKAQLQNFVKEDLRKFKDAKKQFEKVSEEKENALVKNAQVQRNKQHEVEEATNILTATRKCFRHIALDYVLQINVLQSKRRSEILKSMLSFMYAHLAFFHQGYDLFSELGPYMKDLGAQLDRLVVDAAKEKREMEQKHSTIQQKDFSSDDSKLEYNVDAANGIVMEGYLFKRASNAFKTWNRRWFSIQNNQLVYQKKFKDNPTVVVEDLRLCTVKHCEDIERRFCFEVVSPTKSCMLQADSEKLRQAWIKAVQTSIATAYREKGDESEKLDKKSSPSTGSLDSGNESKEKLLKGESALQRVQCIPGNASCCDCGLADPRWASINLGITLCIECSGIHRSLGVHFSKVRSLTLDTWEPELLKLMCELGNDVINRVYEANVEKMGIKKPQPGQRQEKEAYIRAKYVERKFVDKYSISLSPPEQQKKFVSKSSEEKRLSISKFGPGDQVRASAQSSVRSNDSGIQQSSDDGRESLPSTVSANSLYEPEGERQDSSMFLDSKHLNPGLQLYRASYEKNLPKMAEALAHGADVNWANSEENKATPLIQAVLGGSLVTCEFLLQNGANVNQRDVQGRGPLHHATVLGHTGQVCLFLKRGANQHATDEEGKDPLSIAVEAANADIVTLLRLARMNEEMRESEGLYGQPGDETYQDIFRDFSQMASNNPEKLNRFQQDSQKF
# Chain of UniProt P11117 (P11117 whole entry, looked up): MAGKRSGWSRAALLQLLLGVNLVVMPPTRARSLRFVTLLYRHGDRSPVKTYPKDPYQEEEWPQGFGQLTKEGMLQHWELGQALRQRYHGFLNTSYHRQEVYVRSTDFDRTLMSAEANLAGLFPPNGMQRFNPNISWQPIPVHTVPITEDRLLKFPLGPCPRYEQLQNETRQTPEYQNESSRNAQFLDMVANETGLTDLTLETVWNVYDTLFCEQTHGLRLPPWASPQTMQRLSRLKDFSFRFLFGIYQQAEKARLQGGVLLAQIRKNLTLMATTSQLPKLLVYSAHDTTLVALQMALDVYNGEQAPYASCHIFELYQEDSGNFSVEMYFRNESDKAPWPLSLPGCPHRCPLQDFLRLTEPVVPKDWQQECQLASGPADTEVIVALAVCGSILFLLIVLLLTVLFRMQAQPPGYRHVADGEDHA
# Chain of UniProt Q14457 (Q14457 whole entry, looked up): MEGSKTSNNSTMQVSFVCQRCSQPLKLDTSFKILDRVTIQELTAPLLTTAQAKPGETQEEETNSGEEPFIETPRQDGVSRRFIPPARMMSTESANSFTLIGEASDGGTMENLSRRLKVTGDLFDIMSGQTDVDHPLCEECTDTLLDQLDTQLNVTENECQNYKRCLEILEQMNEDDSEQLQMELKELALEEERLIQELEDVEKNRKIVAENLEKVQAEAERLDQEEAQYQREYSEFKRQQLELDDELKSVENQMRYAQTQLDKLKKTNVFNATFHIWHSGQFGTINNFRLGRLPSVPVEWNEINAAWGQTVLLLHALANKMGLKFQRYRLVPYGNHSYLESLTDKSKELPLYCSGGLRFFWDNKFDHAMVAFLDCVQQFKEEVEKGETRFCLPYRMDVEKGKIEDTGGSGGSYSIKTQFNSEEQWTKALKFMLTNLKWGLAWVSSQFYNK
# Chain of UniProt Q7L1Q6 (Q7L1Q6 whole entry, looked up): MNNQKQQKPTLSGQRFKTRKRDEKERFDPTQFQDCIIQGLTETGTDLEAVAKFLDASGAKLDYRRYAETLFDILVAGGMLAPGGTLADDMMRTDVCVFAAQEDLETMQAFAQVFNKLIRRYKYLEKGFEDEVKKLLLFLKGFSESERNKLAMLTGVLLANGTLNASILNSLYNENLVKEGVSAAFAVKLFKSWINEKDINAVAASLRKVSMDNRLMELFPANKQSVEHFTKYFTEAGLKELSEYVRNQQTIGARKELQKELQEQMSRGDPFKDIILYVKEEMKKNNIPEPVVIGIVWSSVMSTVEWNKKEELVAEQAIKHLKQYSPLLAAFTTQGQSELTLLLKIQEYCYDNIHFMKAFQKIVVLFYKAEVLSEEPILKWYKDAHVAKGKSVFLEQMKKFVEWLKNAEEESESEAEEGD
# Chain of UniProt Q9Y312 (Q9Y312 whole entry, looked up): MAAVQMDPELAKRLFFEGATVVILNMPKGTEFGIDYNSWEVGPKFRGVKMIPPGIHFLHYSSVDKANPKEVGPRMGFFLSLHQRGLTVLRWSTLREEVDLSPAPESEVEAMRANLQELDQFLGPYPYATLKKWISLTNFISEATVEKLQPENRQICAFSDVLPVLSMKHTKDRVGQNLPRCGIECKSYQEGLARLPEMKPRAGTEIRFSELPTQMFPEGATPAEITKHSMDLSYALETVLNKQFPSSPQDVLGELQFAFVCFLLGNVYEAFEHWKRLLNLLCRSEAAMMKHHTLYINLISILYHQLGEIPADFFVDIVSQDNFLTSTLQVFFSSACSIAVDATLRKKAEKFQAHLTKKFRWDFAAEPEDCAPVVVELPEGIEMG
# Chain of UniProt O43823 (O43823 whole entry, looked up): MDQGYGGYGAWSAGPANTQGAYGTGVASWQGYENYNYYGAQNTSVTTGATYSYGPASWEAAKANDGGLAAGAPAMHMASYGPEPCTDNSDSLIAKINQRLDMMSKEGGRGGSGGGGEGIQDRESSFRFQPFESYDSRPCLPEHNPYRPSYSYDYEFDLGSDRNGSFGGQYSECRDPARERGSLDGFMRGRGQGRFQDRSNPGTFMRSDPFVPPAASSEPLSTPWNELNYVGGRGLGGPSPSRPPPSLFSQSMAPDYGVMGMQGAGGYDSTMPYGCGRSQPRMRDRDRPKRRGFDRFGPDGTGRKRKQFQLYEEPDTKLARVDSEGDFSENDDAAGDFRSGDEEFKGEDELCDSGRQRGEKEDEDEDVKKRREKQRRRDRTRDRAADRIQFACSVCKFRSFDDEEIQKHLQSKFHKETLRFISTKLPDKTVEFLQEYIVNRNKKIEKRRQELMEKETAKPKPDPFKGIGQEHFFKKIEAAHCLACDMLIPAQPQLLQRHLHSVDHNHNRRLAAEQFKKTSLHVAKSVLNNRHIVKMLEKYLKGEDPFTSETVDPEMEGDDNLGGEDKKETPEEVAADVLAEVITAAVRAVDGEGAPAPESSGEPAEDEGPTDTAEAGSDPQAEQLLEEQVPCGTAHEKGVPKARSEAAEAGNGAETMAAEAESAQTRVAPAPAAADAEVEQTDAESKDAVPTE
# Chain of UniProt Q9BX63 (Q9BX63 whole entry, looked up): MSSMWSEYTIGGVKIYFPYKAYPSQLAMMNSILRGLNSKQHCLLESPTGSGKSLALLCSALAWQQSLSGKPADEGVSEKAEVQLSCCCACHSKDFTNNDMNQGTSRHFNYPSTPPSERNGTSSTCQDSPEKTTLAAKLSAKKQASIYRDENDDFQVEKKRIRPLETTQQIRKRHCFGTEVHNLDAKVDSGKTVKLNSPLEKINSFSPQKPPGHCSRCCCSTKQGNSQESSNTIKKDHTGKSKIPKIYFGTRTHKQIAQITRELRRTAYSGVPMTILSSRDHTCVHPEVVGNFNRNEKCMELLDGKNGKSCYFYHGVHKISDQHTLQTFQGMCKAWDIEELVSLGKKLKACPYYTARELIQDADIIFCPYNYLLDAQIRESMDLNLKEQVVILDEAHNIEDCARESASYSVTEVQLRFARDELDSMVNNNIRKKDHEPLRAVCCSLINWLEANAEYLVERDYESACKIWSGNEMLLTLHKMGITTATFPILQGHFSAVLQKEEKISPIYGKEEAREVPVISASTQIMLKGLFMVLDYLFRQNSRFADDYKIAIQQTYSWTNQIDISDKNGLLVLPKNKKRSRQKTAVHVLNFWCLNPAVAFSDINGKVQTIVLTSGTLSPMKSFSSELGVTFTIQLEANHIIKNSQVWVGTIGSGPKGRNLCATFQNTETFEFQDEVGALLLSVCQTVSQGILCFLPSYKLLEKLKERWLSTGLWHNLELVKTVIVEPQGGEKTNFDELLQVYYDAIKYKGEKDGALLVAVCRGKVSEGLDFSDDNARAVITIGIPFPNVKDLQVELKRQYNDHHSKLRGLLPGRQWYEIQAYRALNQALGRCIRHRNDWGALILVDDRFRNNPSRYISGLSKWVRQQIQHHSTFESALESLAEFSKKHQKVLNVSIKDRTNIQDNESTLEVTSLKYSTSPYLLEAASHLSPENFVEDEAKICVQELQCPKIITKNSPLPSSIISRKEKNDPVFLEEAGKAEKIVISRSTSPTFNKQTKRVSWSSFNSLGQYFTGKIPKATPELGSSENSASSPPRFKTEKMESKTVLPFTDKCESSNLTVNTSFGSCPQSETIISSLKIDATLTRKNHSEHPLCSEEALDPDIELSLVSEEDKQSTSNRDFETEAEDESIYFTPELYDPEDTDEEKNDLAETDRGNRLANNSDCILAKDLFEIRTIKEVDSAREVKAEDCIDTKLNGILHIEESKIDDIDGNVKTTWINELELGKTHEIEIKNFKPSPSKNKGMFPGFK
# Chain of UniProt Q4G176 (Q4G176 whole entry, looked up): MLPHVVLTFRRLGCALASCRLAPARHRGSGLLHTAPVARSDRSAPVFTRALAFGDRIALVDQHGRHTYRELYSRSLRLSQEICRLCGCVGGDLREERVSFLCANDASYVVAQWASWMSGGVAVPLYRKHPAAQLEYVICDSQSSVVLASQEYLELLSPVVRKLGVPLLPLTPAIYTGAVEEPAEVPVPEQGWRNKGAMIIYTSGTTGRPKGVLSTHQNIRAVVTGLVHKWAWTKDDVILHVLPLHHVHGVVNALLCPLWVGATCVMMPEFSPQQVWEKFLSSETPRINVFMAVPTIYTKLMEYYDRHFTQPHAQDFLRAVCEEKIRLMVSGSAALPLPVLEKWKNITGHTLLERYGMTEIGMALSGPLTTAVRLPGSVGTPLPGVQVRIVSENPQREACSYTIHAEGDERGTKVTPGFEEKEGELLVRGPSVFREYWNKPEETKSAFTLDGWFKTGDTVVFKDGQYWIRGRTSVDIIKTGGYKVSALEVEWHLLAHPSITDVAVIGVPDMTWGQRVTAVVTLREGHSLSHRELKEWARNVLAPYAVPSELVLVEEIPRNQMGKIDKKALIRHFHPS
Target,log2 fold change [1],log2 fold change [2],log2 fold change [3],log2 fold change [4],log2 fold change [5],log2 fold change [6],log2 fold change [7],log2 fold change [8],log2 fold change [9],log2 fold change [10],log2 fold change [11],log2 fold change [12],log2 fold change [13],log2 fold change [14],log2 fold change [15],log2 fold change [16],log2 fold change [17],log2 fold change [18],log2 fold change [19],log2 fold change [20]
BECN1 (UniProt Q14457),0.069,-0.003,0.029,0.07,0.053,-0.107,-0.003,0.013,0.024,0.009,0.013,-0.038,-0.262,-0.065,-0.029,-0.054,-0.014,-0.013,0.001,0.018
BRIP1 (UniProt Q9BX63),-0.067,0.008,-0.004,-0.008,-0.16,-0.122,-0.068,0.044,0.041,-0.084,-0.034,-0.016,-0.067,-0.089,0.001,0.083,-0.068,-0.088,-0.003,0.018
ACAP2 (UniProt Q15057),-0.034,-0.192,0.066,-0.002,-0.007,-0.015,0.065,0.023,-0.004,0.063,-0.02,-0.029,-0.068,0.001,0.031,-0.032,-0.016,-0.04,0.062,-0.026
ACP2 (UniProt P11117),-0.156,-0.151,-0.068,0.019,0.004,-0.02,-0.029,0.006,0.013,-0.14,0.026,0.022,0.003,-0.036,-0.006,0.01,-0.089,-0.055,0.018,-0.006
ACSF3 (UniProt Q4G176),-0.014,-0.093,0.039,0.152,0.034,-0.17,0.008,0.125,0.016,-0.116,0.079,0.002,0.026,-0.067,0.099,-0.058,-0.051,-0.016,0.146,-0.019
BZW1 isoform 3 (UniProt Q7L1Q6),-0.273,-0.82 (active),0.114,0.019,-0.128,-0.041,0.104,0.063,0.068,-0.33,-0.083,-0.207,-0.098,0.047,-0.054,-0.141,0.128,0.027,0.158,-0.1
ACADM isoform 2 (UniProt P11310),-0.045,-0.03,-0.015,0.015,0.014,-0.042,-0.024,0.008,-0.078,-0.011,0.031,0.274 (active),-0.006,-0.03,0.019,-0.016,-0.024,0.083,-0.016,0.004
AAR2 (UniProt Q9Y312),-0.032,-0.016,-0.03,0.037,-0.038,0.106,-0.001,0,-0.087,-0.096,0.06,-0.017,-0.026,-0.027,-0.049,0.063,0.17,-0.069,-0.029,-0.015
AKAP8 (UniProt O43823),0.069,-0.268 (active),-0.017,0.003,0.02,0.026,-0.03,0.017,0,-0.131,0.012,-0.021,0.112,0.002,-0.073,0.01,0.017,-0.126,0.037,0.008
